Assay results as given in article PMC5540273 (PLoS ONE, 2017).

Experiments:
Conditions in all cases: concentration: 1 μM, replicates: in singlicate; n = 1
TLK1 = system: TLK1
TLK2 = system: TLK2
TNIK = system: TNIK
TNK1 = system: TNK1
TNK2 = system: TNK2
TNNI3K = system: TNNI3K
TRKA = system: T1, TRKA
T1 construct: gene NTRK1

TRKB = system: TRKB
TRKC = system: T2, TRKC
T2 construct: gene NTRK3

TRPM6 = system: TRPM6
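Note: KINOMEscan kinase panel screen.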

| Structure (SMILES) | %Inh (TLK1) [%] | %Inh (TLK2) [%] | %Inh (TNIK) [%] | %Inh (TNK1) [%] | %Inh (TNK2) [%] | %Inh (TNNI3K) [%] | %Inh (TRKA) [%] | %Inh (TRKB) [%] | %Inh (TRKC) [%] | %Inh (TRPM6) [%] |
| --- | --- | --- | --- | --- | --- | --- | --- | --- | --- | --- |
| Fc1ccc(-c2nc[nH]c2-c2ccncc2)cc1 [SB-217360] | 0 | 0 | 51 | 0 | 0 | 0 | 0 | 0 | 4 | 6 |
| CC[C@@H]1CO[C@H](C(=O)Nc2ccccc2)CN1c1cc(-c2ccc3c(N)n[nH]c3c2)nc(NC)n1 [GSK2376236] | 21 | 0 | 0 | 4 | 0 | 17 | 9 | 0 | 0 | 35 |
| O=C1NC(=O)C(c2ccc(Cl)cc2)=C1Nc1ccc(O)cc1 [SB-340867] | 10 | 0 | 0 | 46 | 0 | 0 | 0 | 5 | 0 | 9 |
| O=C1NC(=O)C(c2ccc(Cl)cc2)=C1Nc1cccc(Cl)c1 [SB-317651] | 12 | 0 | 0 | 0 | 0 | 0 | 23 | 21 | 0 | 0 |
| CCCCc1nn2ncccc2c1-c1ccnc(NC2CC2)n1 [GW684374] | 15 | 7 | 0 | 0 | 0 | 0 | 0 | 6 | 0 | 25 |
| O=c1cc(N2CCOCC2)nc2n(Cc3ccccc3F)ccn12 [GSK2297428] | 0 | 0 | 0 | 0 | 4 | 0 | 0 | 0 | 0 | 0 |
| COc1ccc(CSc2nnc(-c3ccc4ncsc4c3)o2)cc1C(F)(F)F | 0 | 7 | 0 | 0 | 0 | 0 | 0 | 0 | 13 | 0 |
| Cn1cncc1C(=O)NC1CCN(c2ccnc(Nc3ccc(F)cc3)n2)C1 (centres unmarked) [GSK1379717] | 18 | 0 | 0 | 0 | 10 | 0 | 0 | 17 | 48 | 31 |
| COc1ccc(Nc2nccc(N3CCC(NC(=O)c4cc5ccccc5s4)C3)n2)cc1 (centres unmarked) [GSK1379738] | 3 | 0 | 0 | 11 | 18 | 0 | 60 | 32 | 0 | 39 |
| Cc1ccccc1Cn1ccn2c(=O)cc(N3CCOCC3)nc12 [GSK2269905] | 0 | 0 | 0 | 6 | 32 | 4 | 0 | 0 | 0 | 2 |
| CNc1nc(-c2ccc3c(N)n[nH]c3c2)cc(N2C[C@@H](C(=O)NC3CCCCC3)OC[C@H]2C)n1 [GSK2375584] | 17 | 5 | 8 | 13 | 17 | 2 | 11 | 0 | 0 | 0 |
| CCn1c(-c2c(N)noc2C)nc2cnccc21 [SB-737856] | 0 | 0 | 0 | 0 | 22 | 6 | 0 | 0 | 0 | 0 |
| Cc1cnc(N)c(/C=C/c2cncc(C(=O)NCCc3ccc(Cl)cc3Cl)c2)c1.Cl [GSK190937] | 0 | 0 | 9 | 0 | 11 | 0 | 35 | 0 | 0 | 0 |
| O=C(Nc1n[nH]c2nc(-c3cccs3)c(Br)cc12)C1CCCC1 [SB-743341] | 0 | 0 | 0 | 0 | 0 | 0 | 16 | 22 | 9 | 0 |
| COc1cccc(CNC(=O)NC2CCN(c3ccnc(Nc4ccc(F)cc4)n3)C2)c1 (centres unmarked) [GSK1379723] | 0 | 0 | 0 | 0 | 16 | 4 | 0 | 0 | 5 | 0 |
| O=C(Nc1n[nH]c2nc(-c3ccco3)c(Br)cc12)C1CCN(Cc2ccccc2)C1.O=C(O)[C@H](O)[C@@H](O)C(=O)O (centres unmarked) [SB-742034] | 5 | 6 | 17 | 13 | 6 | 0 | 48 | 17 | 0 | 1 |
| CNc1nc(-c2ccc3c(N)n[nH]c3c2)cc(N2C[C@@H](C(=O)Nc3ccccc3)CC[C@H]2C)n1 [GSK2298859] | 0 | 0 | 0 | 0 | 3 | 0 | 77 | 2 | 0 | 0 |
| COc1cc2ncnc(Nc3cccc(Br)c3)c2cc1OC.Cl [GI230329] | 0 | 0 | 10 | 0 | 8 | 15 | 45 | 32 |  | 0 |
| Cn1cnc2c(N)ncnc21 [SKF-97623] | 74 | 0 | 0 | 3 | 0 | 0 | 56 | 24 | 7 | 0 |
| COc1ccc2cc(-c3nc(-c4ccccc4C(C)C)[nH]c3-c3ccncc3)ccc2c1 [SB-660566] | 0 | 0 | 0 | 32 | 14 | 15 | 0 | 13 | 1 | 18 |
| CC(=O)c1c(C)c2cnc(Nc3ccc(N4CCNCC4)cn3)nc2n(C2CCCC2)c1=O | 0 | 0 | 0 | 0 | 7 | 0 | 0 | 0 | 0 | 0 |
